Hits are enriched below; roughly 19% of the tested compounds scored in any of these assays.
HT1080-NT tox: kills 2HG-producing HT-1080-NT fibrosarcoma cells | 360,000 tested, 1.6% active | Potency, µM (series often up to 46.1 µM), usual class: cytotoxic | AID 686970 | HT-1080-NT fibrosarcoma viability, CellTiter-Glo ATP luminescence, 48 h;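 further: NT is the 2HG producing partner of a matched IDH1 knockdown line; nearly all actives have a fitted effect of over 55% in size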
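750 cells/well, RPMI + 5% FBS; 2 h settle, compound pin-transfer, 48 h at 37 degrees C. CellTiter-Glo 10 min RT, luminescence. Normalized to DMSO and media-only wells.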
ELG1 repair inh: ELG1-dependent DNA repair inhibition; HEK293T ELG1-luciferase reporter, luminescence, 16 h; DNA damage induced by 5-fluorouridine; Potency, µM (series often up to 46.1 µM), most hits filed as inhibitors; 330,000 tested, 2.3% active; AID 504467; further: nearly all actives have a fitted effect of over 55% in size
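Cells (2,000 per well) received 5-fluorouridine plus test compound or DMSO and were incubated 16 hr at 37 °C, 5% CO2. Luciferase activity was read by luminescence 30 min after ONE-Glo addition; signal suppression marked inhibition of damage-induced ELG1 function.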
DT40 TDP1 CPT: growth inhibition of DT40 Tdp1-/-;hTDP1 cells with camptothecin (screen for TDP1 inhibitors); AID 686979; 420,000 tested, 12% active; chicken DT40 Tdp1-/-;hTDP1 cells + 20 nM CPT, ATP luminescence, 48 h; Potency, µM (doses to about 46.2 µM), most hits filed as inhibitors; further: nearly all actives have a fitted effect of over 55% in size
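Chicken DT40 Tdp1-/- cells stably complemented with human TDP1 were seeded at 400 cells/well in medium containing 20 nM camptothecin, exposed to pin-transferred compounds, and grown at 37 °C for at least 48 hr. Viability was read as ATP luminescence.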
HT1080 IDH1KD tx: kills HT-1080 cells with IDH1 knockdown | HT-1080 IDH1 knockdown viability, ATP luminescence, 48 h | Potency, µM (top dose mostly 46.1 µM), actives largely listed as cytotoxic | 360,000 tested, 2% active | AID 686971
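HT-1080-IDH1KD cells (IDH1 knocked down), 750/well in RPMI with 5% FBS, treated with compound 48 h at 37 degrees C. Viability by CellTiter-Glo luminescence, normalised to DMSO and no-cell wells; concentration-response curves classed.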
IL1B secr inh: inflammasome signaling inhibition, IL-1 beta readout; THP-1 LPS/ATP IL-1B secretion, AlphaLISA, 16 h; active compounds read low; activity change, % at 57.5 µM; 360,000 tested, 4.7% active; in the data active means activity change below about -50%; inconclusive means mostly about -30% to -49%
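THP-1 cells pretreated 1 hr with compounds (up to 57.5 uM final), then stimulated with LPS (250 ng/mL final) plus ATP (1.25 mM final); secreted IL-1B measured by AlphaLISA after 16 hr, decreased signal indicating inhibition.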
DT40 TDP1 no CPT: qHTS for Inhibitors of human tyrosyl-DNA phosphodiesterase 1 (TDP1): qHTS in cells in absence of CPT; DT40 Tdp1-/- hTDP1 cells, no CPT, ATP luminescence, 48 h; Potency, µM (series often up to 46.2 µM), most hits filed as inhibitors; 420,000 tested, 15% active; AID 686978, 2013; further: nearly all actives have a fitted effect of over 55% in size
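Luminescent ATP content (CellTiter-Glo) served as the growth readout. Knockout chicken DT40 cells expressing human TDP1 were exposed to compounds without camptothecin for a minimum 48 hr at 37 °C.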
A number is an active result; – = inactive; ? = inconclusive; · = no result given; [ ] = dose if it differs, or a comment. Unless noted, the call rests on the fitted dose curve; in most records, active means well fitted curve in the direction sought with a large enough effect; inconclusive means small, poorly fitted or top-dose-only effect, or another doubt; inactive means no such curve, though single readings can be large; an effect the other way counts as inactive or inconclusive.

SMILES | HT1080-NT tox | ELG1 repair inh | DT40 TDP1 CPT | HT1080 IDH1KD tx | IL1B secr inh | DT40 TDP1 no CPT
CC(=O)Nc1nn(C)c2nc3cc(C)ccc3cc12 | – | – | ? | – | – | ?
Nc1nc2ccc([N+](=O)[O-])cc2[nH]1 | – | – | – | – | – | –
CN(C)c1cc(-c2ccc(Cl)c(Cl)c2)oc(=O)c1Cl | – | – | ? | – | – | ?
O=C(NCC1CCCN1S(=O)(=O)c1cccs1)c1cccc(Cl)c1 (stereo unspecified) | – | – | – | – | – | ?
CCCC(=O)Nc1nn(CCC)c2nc3ccccc3cc12 | – | ? | ? | – | – | –
CCCCCc1cc(=O)oc2c(C(CCN3CCN(c4ccccc4)CC3)c3ccc(N(C)C)cc3)c(OC)cc(OC)c12 (stereo unspecified) | – | ? | 21µM | – | – | ?
O=C(CS(=O)(=O)c1ccc(Cl)cc1)Nc1nc2ccc(Br)cc2s1 | · | · | ? | · | · | 23µM
Cc1noc(C)c1C(=O)N1CCC[C@@]2(CCN(c3ccccn3)C2)C1 | · | · | – | · | · | –
O=C(NCc1n[nH]c(=S)n1-c1ccc(Br)cc1)c1cccs1 | – | – | – | – | – | –
O=S(=O)(c1cccc2c(I)cccc12)N1CCCNCC1 | · | · | 13µM | · | · | 8.2µM
CCN1C(=O)[C@@H]2[C@@H](c3ccc(-c4cccc(Cl)c4)c(OC)c3)N3CCCC[C@@]3(C(=O)OC)[C@@H]2C1=O | – | – | ? | – | – | 16µM
CN(C)CCNc1ccc(CO)c2oc3ccc(O)cc3c(=O)c12 | ? | · | 0.13µM | 20.6µM | -98.5 | 0.651µM
CNCc1cc2ccc(C)cc2[nH]c1=O | – | – | 16.4µM | – | – | ?
OCC1(Cc2ccc(F)cc2)CCCN(Cc2ccc(F)cc2Cl)C1 (stereo unspecified) | ? | – | – | ? | – | 26µM
Cc1cc(Br)cn2c(Cc3ccccc3)c(-c3ccc(C#N)cc3)nc12 | – | · | 18µM | – | – | ?
COC(=O)c1cc(NC(=O)C2CC(=O)NC(=NCc3ccc(OC)cc3)S2)cc(C(=O)OC)c1 (stereo unspecified) | – | – | – | – | – | –
COC(=O)[C@]12CCCCC=C1N(Cc1ccc3c(c1)OCO3)C(=O)[C@H](CC(=O)NCCc1ccccc1OC)C2 | ? | · | 23µM | 12µM | · | 18µM
Cc1c(C(=O)NC2CC(C)(C)NC(C)(C)C2)oc2c(Cl)cccc12 | – | · | – | – | – | ?
CC(C)Oc1ccc(CNC(=O)Cn2c(=O)oc3ccccc32)cc1 | – | – | ? | – | – | 16µM
Cc1ccccc1Cn1c(Oc2ccccc2F)nc2c1c(=O)n(C)c(=O)n2C | · | · | – | · | · | –
Cc1ccccc1NC(=O)c1ccc(CN2CCC(Cc3ccccc3)CC2)cc1 | 23µM | – | ? | ? | -83 | 21µM
CCOC(=O)c1c(NC(=O)c2cc3nc(-c4ccc(OC)cc4)cc(C(F)(F)F)n3n2)sc2c1CCC(C)C2 (stereo unspecified) | · | · | – | · | · | ?
Cn1c(NCc2cccnc2)nc2cc(-c3cccc(C(=O)NCCO)c3)sc2c1=O | – | · | 9.2µM | – | ? | –
O=C(CN1CCN(S(=O)(=O)c2ccc(Cl)cc2)CC1)Nc1ccc2c(c1)OCCO2 | – | – | ? | – | – | 15µM
O=C(Nc1cccc(Br)c1)N1CCC(CN2CCCCCC2)CC1 | · | · | ? | · | · | –
SMILES | HT1080-NT tox | ELG1 repair inh | DT40 TDP1 CPT | HT1080 IDH1KD tx | IL1B secr inh | DT40 TDP1 no CPT
CN(C)c1cccc(NC(=O)C2(C)CC2(Cl)Cl)c1 (stereo unspecified) | – | – | – | – | – | –
COC(=O)C[C@H]1CC[C@H](NC(=O)Nc2ccccc2)[C@@H](CO)O1 | – | · | – | – | – | –
CN(CC(=O)Nc1ccc(Cl)cc1)CC(=O)N1CCc2ccccc21 | – | · | ? | – | – | –
O=C(NCc1ccccc1)[C@]1(C(F)(F)F)C[C@H](CCc2ccccc2)CCCO1 | – | · | – | – | – | –
Cc1ccc(Cn2c(CN3CCN(c4cccc(Cl)c4)CC3)nc3c2c(=O)n(C)c(=O)n3C)cc1 | · | · | 18µM | · | · | ?
CCn1c(SCC(=O)NCc2ccco2)nnc1C1CCCC1 | – | – | – | – | – | –
Cc1ccc(/C=C2/Sc3ccccc3N(CC(=O)NCC3CCCO3)C2=O)cc1 (stereo unspecified) | ? | – | ? | – | – | ?
CCn1c(/C=C2\C(=O)N(C)c3ccccc32)nc2ccccc2c1=O | – | – | ? | – | – | ?
COc1ccc(-c2nc(-c3ccccc3)c(-c3ccc(O)cc3)[nH]2)cc1 | · | · | 13µM | · | · | 8.2µM
Cn1c(=O)c2c(nc(CN3CCN(c4ccccc4)CC3)n2CCCc2ccccc2)n(C)c1=O | – | · | 21µM | – | – | 15µM
Cc1ccc(CN2CCCn3nc(C(=O)NCCN(C)C)cc3C2=O)cc1 | · | · | – | · | · | –
Clc1ccc(C[n+]2csc3ccccc32)cc1 | – | ? | 0.41µM | – | -110 | 0.52µM
Cc1ccc(NC(=O)C2SC(=Nc3ccccc3)C(C(=O)Nc3ccc(Cl)cc3)=C2N)cc1 (stereo unspecified) | – | ? | 6.51µM | – | – | 18.4µM
OC(c1ccc(-c2ccccc2)cc1)c1ncc(-c2ccc(F)cc2)[nH]1 (stereo unspecified) | ? | · | 29.1µM | ? | – | ?
Cc1ccc(-c2noc(CN(C(=O)c3cccs3)C(C)C)n2)cc1 | ? | – | ? | – | -78.0 | ?
O=C1CCCC2=C1C(c1ccncc1)c1c(nc(SCc3ccccc3)[nH]c1=O)N2 (stereo unspecified) | – | – | – | – | -52 | –
CN1C(=O)Cc2cc(S(=O)(=O)CCC(=O)N3CCN(c4cccc(Cl)c4)CC3)ccc21 | · | · | 21µM | · | · | 8.2µM
CCOC(=O)c1noc2ncnc(Nc3cccc(OC)c3)c12 | · | · | – | · | · | –
CC(C)CCn1c(=O)c2sccc2n2c(CCCC(=O)NCc3ccc(F)cc3)nnc12 | · | · | 18µM | · | · | ?
O=C(C1CC(=O)N(c2ccc(Cl)cc2)C1)N1CCC(c2nc3ccccc3[nH]2)CC1 (stereo unspecified) | – | – | ? | – | – | ?
O=S(Cc1ccc(Br)cc1)Cc1nnc(SCc2c(F)cccc2Cl)n1-c1ccccc1 (stereo unspecified) | – | 23.1µM | 14.6µM | – | -62.1 | 9.2µM
O=C1C=CC(=C(c2ccc(O)cc2)c2ccc(O)cc2)C=C1 | 9.2µM | 13µM | 9.2µM | 12µM | -100 | 2.3µM
CCN(CC)C(=O)CSc1nc2ccccc2c(=O)n1CC | – | – | ? | – | – | –
COc1cccc(NS(=O)(=O)c2ccc3[nH]c4c(c3c2)CCCCCC4)c1 | · | · | 16µM | · | · | 21µM
